Laboratory results published in PMC3919609, “Deep sequencing of large library selections allows computational discovery of diverse sets of zinc fingers that bind common targets”.

Biological target: RA three-finger array, finger 2 TSWNLRS (synthetic construct (mouse Zif268 …, UniProt P08046 333-418, E352N;T354R;R355A;R377T;D379W;H380N;T382R;T383S;D407A;E408N;R409L;K410V))
Assay: Zn; 100 nM beta-estradiol; yeast GFP reporter, 12 h induction, 3 biological replicates
Conditions: tags: estrogen receptor LBD - VP16 fusion (left out); vector residues GT and GS kept at the ends; dsDNA, one strand shown

| Sequence | binding signal |
| --- | --- |
| GAGCAGAAG | 1.13 ± 0.189 mean GFP / mean GFP of Zif268 on its consensus site |
| GAGCATAAG | 0.344 ± 0.012 mean GFP / mean GFP of Zif268 on its consensus site |
| GAGGAGAAG | 0.103 ± 0.007 mean GFP / mean GFP of Zif268 on its consensus site |
| GAGAAGAAG | 0.437 ± 0.032 mean GFP / mean GFP of Zif268 on its consensus site |

Biological target: RA three-finger array, finger 2 ASSNLRA (synthetic construct (mouse Zif268 …, UniProt P08046 333-418, E352N;T354R;R355A;R377A;D379S;H380N;T382R;T383A;D407A;E408N;R409L;K410V))
Assay: as above
Conditions: tags: estrogen receptor LBD - VP16 fusion (left out); vector residues GT and GS kept at the ends; dsDNA, one strand shown

| Sequence | binding signal |
| --- | --- |
| GAGCACAAG | 0.225 ± 0.031 mean GFP / mean GFP of Zif268 on its consensus site |
| GAGCAGAAG | 0.103 ± 0.004 mean GFP / mean GFP of Zif268 on its consensus site |
| GAGCATAAG | 0.875 ± 0.05 mean GFP / mean GFP of Zif268 on its consensus site |

Biological target: RA three-finger array, finger 2 RSGNLRS (synthetic construct (mouse Zif268 …, UniProt P08046 333-418, E352N;T354R;R355A;D379G;H380N;T382R;T383S;D407A;E408N;R409L;K410V))
Assay: as above
Conditions: tags: estrogen receptor LBD - VP16 fusion (left out); vector residues GT and GS kept at the ends; dsDNA, one strand shown

| Sequence | binding signal |
| --- | --- |
| GAGCAGAAG | 0.997 ± 0.075 mean GFP / mean GFP of Zif268 on its consensus site |
| GAGCATAAG | 0.264 ± 0.005 mean GFP / mean GFP of Zif268 on its consensus site |
| GAGGAGAAG | 0.149 ± 0.009 mean GFP / mean GFP of Zif268 on its consensus site |
| GAGAAGAAG | 0.587 ± 0.052 mean GFP / mean GFP of Zif268 on its consensus site |
| GAGCAAAAG | 0.138 ± 0.011 mean GFP / mean GFP of Zif268 on its consensus site |

Biological target: Zif268 (Egr1) fingers 1-3 (Mus musculus, UniProt P08046 333-418)
Assay: as above
Conditions: dsDNA, one strand shown

| Sequence | binding signal |
| --- | --- |
| GCGTGGGCC | 0.147 mean GFP / mean GFP of Zif268 on its consensus site |
| GCGTGGGCG | 1 mean GFP / mean GFP of Zif268 on its consensus site |
| GCGTGGGAG | 0.755 mean GFP / mean GFP of Zif268 on its consensus site |
| GCGTGGGTG | 0.878 mean GFP / mean GFP of Zif268 on its consensus site |
| GCGTGGGGG | 0.059 mean GFP / mean GFP of Zif268 on its consensus site |

Biological target: RA three-finger array, finger 2 QSGNLKS (synthetic construct (mouse Zif268 …, UniProt P08046 333-418, E352N;T354R;R355A;R377Q;D379G;H380N;T382K;T383S;D407A;E408N;R409L;K410V))
Assay: as above
Conditions: tags: estrogen receptor LBD - VP16 fusion (left out); vector residues GT and GS kept at the ends; dsDNA, one strand shown

| Sequence | binding signal |
| --- | --- |
| GAGCACAAG | 0.219 ± 0.008 mean GFP / mean GFP of Zif268 on its consensus site |
| GAGCAGAAG | 0.174 ± 0.003 mean GFP / mean GFP of Zif268 on its consensus site |
| GAGCATAAG | 0.226 ± 0.01 mean GFP / mean GFP of Zif268 on its consensus site |
| GAGCAAAAG | 0.463 ± 0.041 mean GFP / mean GFP of Zif268 on its consensus site |
